Pf Dd2 inh = blocks in vitro growth of P. falciparum Dd2; P. falciparum Dd2 growth, SYBR Green, 72 h; Potency, µM (doses to about 28.9 µM), for the others: top-dose activity, negative = inhibition, usual class: inhibitors; actives 4.3% (n = 120,000); AID 1347417; active means well fitted inhibition curve with a large enough effect;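 further: plate controls were DMSO vehicle for no effect and reference drug for full effect; nearly all actives have a fitted effect of over 65% in size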
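Readout: SYBR Green fluorescence, 485 nm excitation, 535 nm emission, after ~16 h lysis at 37C. Before that, Dd2-infected red cells (2.5% hematocrit) grew 72 h with compound, 29 uM top final concentration.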
An asterisk follows results filed as active; i = inactive; [ ] = remark or other dose. The sample as a whole holds a higher share of hits than the screen did. Potency means the concentration at half of the fitted maximal effect.

SMILES | Pf Dd2 inh
CC1=NOC2(CCN(Cc3ccccc3)CC2)C1 | -11%[44.1 µM]
COc1ccc(-c2cnc(NCc3ccccc3)c3c2CCO3)cc1 | i
CN(CC1CCOC1)C(=O)c1ccc(Cl)s1 (stereo not drawn) | 49%[5.79 µM]
COc1cc(NC(=O)N2CC(c3nnc(C(C)C)o3)C3(CCOCC3)C2)cc(OC)c1 (stereo not drawn) | 24%
O=C(NC[C@H]1O[C@@H]2C[C@@H](CC(=O)N3CCC(F)(F)C3)O[C@@H]2[C@@H]1O)NC1CCC1 | 58%[44.1 µM]
CC(=O)N1CCCC1C(=O)Nc1ccc(-c2nc3ccccc3o2)cc1 (stereo not drawn) | -20%
c1ccc2c(c1)CCN2c1nccnc1OC1CCNC1 (stereo not drawn) | 7.9µM*
CC(C)c1ccc(S(=O)(=O)c2nnn3c2nc(N2CCOCC2)c2ccccc23)cc1 | -29%
Cc1nc2cccnc2n1CC1CCCN(S(=O)(=O)c2ccc(F)c(F)c2)C1 (stereo not drawn) | -17%
O=C1Nc2ccccc2CC12CN(Cc1ccccn1)C2 | -21%[44.1 µM]
COCCCNC(=O)C(NC(=O)c1ccccc1)C1CCN(C(=O)C2CC2)CC1 (stereo not drawn) | 8%
O=C1CC(c2ccccc2)N(C(=O)C2CC2)CCCN(C(=O)c2c[nH]c3ccccc23)CCN1 (stereo not drawn) | i
CN1c2cc(C(=O)N3CCc4ccccc4C3)ccc2C(=O)N2CCCC21 (stereo not drawn) | i
Cc1cccc(NC(=O)N2CC(=O)Nc3sc4c(c3C2c2ccccc2)CCCC4)c1C (stereo not drawn) | 11µM*
Cn1nccc1C(=O)N1CCC(N2C[C@H](O)C[C@H]2C(=O)NC2CCCCC2)CC1 | -14%
CCOCCc1nnc(NC(=O)C(=O)c2cc(C)n(-c3ccc(C)cc3C)c2C)s1 | 84%
CCOc1ccccc1NC(=O)N1CCCC(c2nc(-c3cnccn3)no2)CCNC(=O)CC1 (stereo not drawn) | -22%
CC(C)NC(=O)C1CCN(C(=O)c2cc3sccc3n2Cc2ccc(Cl)cc2)CC1 | 11µM*
CCN(C(=O)C1CCC(CNS(=O)(=O)c2cccc3nsnc23)CC1)c1ccc(C)c(C)c1 (stereo not drawn) | 4.5µM*
COc1ccc(C(=O)N2CCCC(c3nn(-c4ccccc4)c(=O)[nH]3)C2)cc1 (stereo not drawn) | i
O=C(Nc1ccccc1F)N1CC(c2nnc(-c3ccncc3)o2)C2(CCOCC2)C1 (stereo not drawn) | -5%
CN1CCCCCCN(C(=O)CC2CCCCC2)[C@H]2CCC[C@H]2C1=O | -1%
CN1C[C@H](NCc2cccc(Cl)c2)CCC[C@@H](C(=O)NC2CC2)CC1=O | 9%[44.1 µM]
Cc1ccc(C(=O)Nc2cc(-c3cn4cccnc4n3)ccc2C)cc1C | -6%
CCN1c2cc(C(=O)Nc3ccc(SC)cc3)ccc2C(=O)N2CCCCC21 (stereo not drawn) | i
SMILES | Pf Dd2 inh
C[C@]1(CO)C2CC[C@@H](O)[C@@H](CC(=O)N3CCCC3)[C@]2(C)CC[C@H]1OC(=O)Nc1cccc(F)c1 (stereo partly drawn) | -6%
O=C1NCCCCCCN(S(=O)(=O)c2cccnc2)[C@H]2C[C@H](c3nc(-c4cccnc4)no3)C[C@@H]12 | 2.8µM*
COc1ccc(NC(=O)C2CCN(c3cc(C(F)(F)F)ncn3)CC2)c(OC)c1 | -10%
COc1ccc2nc(C[C@@H]3C[C@@H](C(C)C)[C@H](CNC(=O)CCCC(=O)O)C=C3C)[nH]c2c1 | -12%
Cc1cnc(C(=O)N2CC(F)(F)C[C@H]2c2nnc(C3CC3)o2)cn1 | 20%
O=C1CCN(S(=O)(=O)c2ccccc2)CCCN(C2CCOCC2)CCN1 | -27%
COc1ccccc1CNC(=O)c1ccc(Cn2c(SCc3ccccc3)nc3cccnc32)cc1 | 8.9µM*
CCc1ccc(NC(=O)CN(c2ccc(Cl)cc2)S(=O)(=O)c2ccsc2C(=O)OC)cc1 | 11µM*
COC[C@H]1CCCN1Cc1nc(C2(O)CCN(C(=O)Nc3ccc(F)cc3)CC2)cs1 | -21%
CCOC(=O)c1cccc(NC(c2nnc(-c3ccccc3)o2)c2ccccc2F)c1 (stereo not drawn) | i
COc1ccc(CNC(=O)C2CCN(Cc3nc(-c4ccc(OC)c(OC)c4)oc3C)CC2)cc1 | -26%
Fc1ccc(-c2cnc([C@@H]3COCCN3Cc3ccncc3)[nH]2)cc1 | i
Cc1ccc(C(=O)N2CCC3(CC2)N=C(c2cccc(Br)c2)NO3)cc1C | 15%
CN(C)C(=O)N(C)Cc1ccc(F)cc1 | 2%[44.1 µM]
CC1CCN(Cc2nnnn2CC(=O)N2CCN(c3ccccc3F)CC2)CC1 | -15%
O=C(N[C@H]1CO[C@H]2[C@@H]1OC[C@@H]2Nc1nccc(-c2cccs2)n1)c1ccccc1 | i
CN(C)C(=O)C1CCc2nnc(CNC(=O)c3ccccc3)n21 (stereo not drawn) | 13%
Cc1ccc(-n2nc(C)c3c(C)c(CCC(=O)NCc4ccccc4Cl)c(C)nc32)cc1 | 5.6µM*
Cc1ccc(CSCC(=O)N2CCN(c3ccc(F)cc3)CC2)cc1 | 19%
Cc1ccc(C(=O)NC2CCN(c3cc(-c4ccccc4)[nH]n3)CC2)cc1F | -26%
O=C(C[C@@H]1O[C@H](CNC(=O)Nc2cccc(F)c2)[C@@H](O)[C@H]1O)NCc1ccc(F)cc1 | i
COc1ccc(NC(=O)c2ccco2)cc1NC(=O)C(C)(C)Oc1ccc(Cl)cc1 | 10µM*

Screens: PubChem, National Center for Advancing Translational Sciences (NCATS)
